Assay [1] is described as follows: inhibitors of TNFa-induced NFkB p65 translocation, primary screen, imaging, HUVEC, MLSMR starter and 10KST1 sets (AID 438;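 active = inhibition above 20% together with a positive visual image hit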;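 also: compound added about 3h40 before a 20 min TNFalpha stimulation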;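 as to inhibition: signal is the nuclear over cytoplasmic p65 intensity ratio per well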). The note with it: HUVEC TNFa-induced p65 nuclear translocation; cell count: measured here: nuclei count (cytotoxicity indicator), at 2.08 µM; inhibition: at 2 µM, stronger effect = higher value, 0% TNFa-plus-vehicle, 100% no-TNFa wells.
A short description of assay [2]: inhibitors of mutant huntingtin aggregation, primary screen, imaging, exon1htt(103Q)mCFP cells, high-content imaging (AID 483;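 active = visual image review flags a hit and inhibition of aggregation exceeds 20%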;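 also: compound exposure lasted 3 days before fixation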;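 as to nuclei count: percent of the per-plate median nuclei count of sample wells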). Conditions: exon1htt(103Q)mCFP cell line, aggregate imaging, at 2 µM; inhibition of aggregation: stronger effect = higher value; nuclei count: measured here: cell count, toxicity.
A short description of assay [3]: inhibitors of E-selectin induction by TNFa, primary screen, imaging, HUVEC, immunofluorescence, MLSMR starter and 10KST1 sets (AID 487;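 active = visually confirmed hit in the image check and inhibition above 20%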;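 as to inhibition: signal is fraction of cell area covered by stained E-selectin grains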;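 as to nuclei count: 100% = median nuclei count of all wells on the same plate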). Conditions: HUVEC TNFalpha-induced E-selectin immunofluorescence imaging, at 2 µM; inhibition: stronger effect = higher value; nuclei count: measured here: cell number, toxicity.
A short description of assay [4]: DUSP6 inhibitors restoring Erk phosphorylation by chemical complementation, primary imaging in DUSP6-transfected HeLa (AID 609;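 active = compounds giving at least 50% inhibition in the cell-based MKP-3 phosphatase rescue imaging test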;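 as to inhibition: phospho-Erk level distribution per well compared with pooled transfected vehicle control wells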). Conditions: HeLa MKP-3 transfected, phospho-Erk imaging KS statistic, at 10 µM, cells stimulated with TPA for 15 min.
Assay [5] deals with Dual specificity protein phosphatase 6 (Homo sapiens) (UniProt Q16828). Described as above. The note with it: HeLa MKP-3 transfected, phospho-Erk imaging KS statistic; at 10 µM; stronger effect = higher value; cells stimulated with TPA for 15 min.
Dual specificity protein phosphatase 6 (Homo sapiens), sequence (Q16828 whole entry, looked up): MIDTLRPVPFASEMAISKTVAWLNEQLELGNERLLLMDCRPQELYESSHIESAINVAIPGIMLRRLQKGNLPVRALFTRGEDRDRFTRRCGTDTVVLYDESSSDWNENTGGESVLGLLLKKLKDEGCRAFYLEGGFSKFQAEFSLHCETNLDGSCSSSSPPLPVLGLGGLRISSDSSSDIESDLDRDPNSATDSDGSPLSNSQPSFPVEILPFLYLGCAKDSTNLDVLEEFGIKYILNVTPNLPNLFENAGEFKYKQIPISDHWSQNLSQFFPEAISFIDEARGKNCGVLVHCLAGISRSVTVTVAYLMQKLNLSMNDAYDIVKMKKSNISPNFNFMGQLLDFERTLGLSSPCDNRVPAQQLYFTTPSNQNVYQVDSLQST
The target in assay [6] is Voltage-gated potassium channel subunit beta-2 (Rattus norvegicus) (UniProt P62483). As to the kind of experiment: KvBeta enzyme negative modulators, primary screen, biochemical, NADPH fluorescence (AID 622;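 active = fluorescence slope higher than the sample average by over 3 SD, cut at about -0.22 in these data, passing the limit was not always enough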;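 also: slope of raw intensity against log time taken from 70 to 1610 s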). Conditions: recombinant KvBeta, 4-cyanobenzaldehyde reduction, at 10 µM, stronger effect = higher value.
Voltage-gated potassium channel subunit beta-2 (Rattus norvegicus), sequence (P62483 whole entry, looked up): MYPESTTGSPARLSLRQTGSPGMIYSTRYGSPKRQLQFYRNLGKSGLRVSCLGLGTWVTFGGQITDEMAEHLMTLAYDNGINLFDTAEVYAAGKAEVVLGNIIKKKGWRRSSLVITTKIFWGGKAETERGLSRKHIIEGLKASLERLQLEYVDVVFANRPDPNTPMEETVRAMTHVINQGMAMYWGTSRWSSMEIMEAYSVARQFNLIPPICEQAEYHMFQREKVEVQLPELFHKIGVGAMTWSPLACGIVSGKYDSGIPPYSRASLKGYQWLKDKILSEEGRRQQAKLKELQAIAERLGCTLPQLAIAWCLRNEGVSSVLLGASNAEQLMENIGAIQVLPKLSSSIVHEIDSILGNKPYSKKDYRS
Assay [7] has the same target. Kind of assay: KvBeta positive modulators, primary screen, biochemical, NADPH fluorescence (AID 623;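 active = NADPH fluorescence slope more negative than the mean of all samples by about 3 SD, 99.7% confidence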;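 also: fluorescence intensity change per second fitted from 20 to 320 s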). The note with it: Recombinant KvBeta, NADPH fluorescence decrease slope, 10 min; at 10 µM; stronger effect = lower value.
The target of assay [8] is Alpha-2C adrenergic receptor (Homo sapiens) (UniProt P18825). Kind of assay: modulators of alpha2C/GIRK thallium flux, primary screen, cell-based, HEK293 alpha2C/GIRK1/2 (AID 624;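 active = fluorescence slope after compound addition differing from the mean of all screened samples at 99.7% confidence, in either direction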;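 also: slope of fluorescence ratio to pre-addition baseline per second over 15 to 24 s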). Conditions: thallium flux BTC fluorescence, at 10 µM, actives lie on both sides.
Alpha-2C adrenergic receptor (Homo sapiens), sequence (P18825 whole entry, looked up): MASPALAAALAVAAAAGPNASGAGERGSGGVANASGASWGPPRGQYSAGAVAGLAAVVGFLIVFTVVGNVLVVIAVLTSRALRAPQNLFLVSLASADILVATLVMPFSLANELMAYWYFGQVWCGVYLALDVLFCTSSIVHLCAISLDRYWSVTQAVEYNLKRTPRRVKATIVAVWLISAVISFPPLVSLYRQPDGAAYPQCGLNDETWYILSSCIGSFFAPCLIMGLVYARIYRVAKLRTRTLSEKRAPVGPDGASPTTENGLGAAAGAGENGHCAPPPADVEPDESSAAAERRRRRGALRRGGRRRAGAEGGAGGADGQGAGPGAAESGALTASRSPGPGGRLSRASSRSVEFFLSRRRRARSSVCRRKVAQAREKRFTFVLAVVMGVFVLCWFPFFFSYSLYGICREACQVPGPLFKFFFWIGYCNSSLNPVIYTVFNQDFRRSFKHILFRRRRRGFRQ
Assay [9] deals with Muscarinic acetylcholine receptor M4 (Homo sapiens) (UniProt P08173). Kind of assay: compounds altering M4/GIRK thallium flux, either direction, primary screen, M4 allosteric agonist project, cell-based, HEK293 M4/GIRK, BTC-AM (AID 625;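 active = fluorescence slope after compound addition differing from the mean of all tested samples at 99.7% confidence, mostly higher but some lower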;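 also: thallium influx through GIRK channels coupled to M4 in HEK293 cells with BTC-AM dye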). Conditions: at 10 µM, actives lie on both sides.
Muscarinic acetylcholine receptor M4 (Homo sapiens), sequence (P08173 whole entry, looked up): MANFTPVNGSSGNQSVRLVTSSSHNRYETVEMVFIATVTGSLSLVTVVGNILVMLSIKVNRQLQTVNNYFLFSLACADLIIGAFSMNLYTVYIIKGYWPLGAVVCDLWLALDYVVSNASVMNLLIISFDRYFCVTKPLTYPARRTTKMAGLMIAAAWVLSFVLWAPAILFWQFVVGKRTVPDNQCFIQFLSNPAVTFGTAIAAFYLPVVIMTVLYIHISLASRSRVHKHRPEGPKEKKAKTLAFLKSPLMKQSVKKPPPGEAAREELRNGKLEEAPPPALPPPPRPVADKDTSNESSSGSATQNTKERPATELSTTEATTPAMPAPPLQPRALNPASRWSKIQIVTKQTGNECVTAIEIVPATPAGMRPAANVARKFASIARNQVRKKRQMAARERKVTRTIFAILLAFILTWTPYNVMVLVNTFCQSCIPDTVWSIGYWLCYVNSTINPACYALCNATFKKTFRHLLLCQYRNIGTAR
Assay [10] is described as follows: inhibitors of larval lipid processing in zebrafish, primary screen, whole organism, PED6 fluorescence, gall bladder and intestine (AID 686;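 active = a full or partial loss of lipid-probe fluorescence in the fish gall bladder, intestine or both, judged by eye; inactive = no fluorescence loss, or compound toxic to the fish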;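 also: larvae 5 to 7 days old with five fish per well; signal comes from phospholipase A2 cleavage of quenched PED6 carried via bile; overnight exposure to compound and PED6 before scoring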). The note with it: Zebrafish larvae PED6 lipid processing, fluorescence scoring; screened at 20 µM (by protocol).
A short description of assay [11]: inhibitors of Chlamydomonas gravitaxis, primary screen, whole organism, Chlamydomonas reinhardtii, WT vs cilia-less mutant, absorbance, 96-well (AID 463189;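 active = inhibition at or above 50% relative to wild type and mutant plate controls; inactive = inhibition below 50%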;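 also: 0% = wild type cc124 cells in DMSO and 100% = ciliumless bld1 mutant cells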). The note with it: OD600 absorbance, 2 days, at 10 µM, stronger effect = higher value.
The nature of assay [12]: inhibitors of Sendai virus-induced IRF3 signaling, primary screen, TLR/RLR signaling modifier project, cell-based, Sendai virus stimulus, luciferase, 10K MLSCN set (AID 602276;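 active = inhibition at or above 50% at 10 µM; inactive = inhibition below 50%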;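 also: firefly luciferase from ISG56 promoter only with Renilla not read in this screen; 0% = Sendai virus plus DMSO and 100% = medium plus DMSO without virus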). The note with it: HEK293 RL24 IRF3 luciferase reporter, at 10 µM, stronger effect = higher value. (In general: A reporter such as luciferase makes a cellular process visible.)
A short description of assay [13]: inhibitors of poly I:C-induced TLR3 signaling, primary screen, cell-based, poly I:C stimulus, luciferase, 10K MLSCN set (AID 602277). The note with it: HEK293-TLR3 RL24 IRF3 luciferase reporter, at 10 µM, stronger effect = higher value.
Setting [14] is: measured here: cell density z-score.
Where [15] appears, read: measured here: nuclear c-Myc green intensity z-score.
[16] abbreviates: measured here: nuclear pErk red intensity z-score, stronger effect = higher value.

The source made the active and inactive calls.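 The calls were made as follows, unless noted: active = inhibition of the reporter signal at or above 50%; inactive = inhibition below 50%.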

As for `Cc1nc(Sc2cccn2C)c(C(F)(F)F)c(=O)[nH]1`, in [1], the cell count stood at 556. The inhibition (commonly the drop in the measured response relative to a control, in per cent) in assay [1] was -4.5% (inactive); in assay [3], -64.1% (inactive); in assay [5], 1.9e-07% (inactive); in assay [11], 12.2% (inactive); in assay [12], 13.1% (inactive); in [13], 3.1% (inactive). Also, the inhibition of aggregation in assay [2] is 4.3% (inactive). In addition, the nuclei count came out at 96.7% in [2] and 108% in assay [3]. Further, the z-score in assay [4] (setting [14]) is -1.97; in assay [4] (setting [15]), 0.557; in assay [4] (setting [16]), 2.32. Further, the fluorescence slope was -0.447 (inactive) in assay [6] and 0.00695 (inactive) in assay [9]. In assay [7], the NADPH fluorescence slope was -2.3e-05 (inactive). In addition, in assay [8], the slope is 0.00534 (inactive). Besides, the compound was classed as inactive in assay [10].
Turning to `Cc1cc(Cn2ccnc2)c(C)cc1Cn1ccnc1`, in [1], the cell count was 637. In addition, the inhibition in assay [1] was -4.4% (inactive); in assay [3], -55.4% (inactive); in assay [5] it was -7.67% (inactive); in assay [11], 139% (active); in assay [12] it was 19.2% (inactive); in [13], 17.7% (inactive). Moreover, the inhibition of aggregation in assay [2] is 7.9% (inactive). Also, the nuclei count in [2] turned out to be 100%; in [3], 124%. The z-score in [4] (setting [14]) was -0.00236; in assay [4] (setting [15]) it was 1.89; in assay [4] (setting [16]), -0.864. Besides, the fluorescence slope is -0.463 (inactive) in assay [6] and 0.0041 (inactive) in assay [9]. Also, the NADPH fluorescence slope in assay [7] is -0.000121 (inactive). The slope in assay [8] was 0.00445 (inactive). Further, the compound was classed as inactive in [10].
`COc1cccc(-c2nnc3sc(C4CCCCC4)nn23)c1`: in [1], the cell count is 569. The inhibition was -0.9% (inactive) in assay [1]; -37.4% (inactive) in [3]; -13.3% (inactive) in assay [5]; 112% (active) in assay [11]; 28.7% (inactive) in assay [12]; 10.1% (inactive) in assay [13]. The inhibition of aggregation in [2] was 42.2% (active). Further, the nuclei count in assay [2] is 66.9%; in [3], 130%. The z-score in [4] (setting [14]) is 0.451; in assay [4] (setting [15]) it was 0.807; in assay [4] (setting [16]) it was -1.36. Also, the fluorescence slope in [6] is -0.418 (inactive). Also, the NADPH fluorescence slope in assay [7] was -0.000116 (inactive). In assay [8], the slope is 0.00489 (inactive). In addition, the compound was classed as inactive in assay [10].
Turning to `CC(=O)[C@@]1(O)CC[C@H]2[C@@H]3C[C@H](C)C4=CC(=O)CC[C@]4(C)[C@H]3CC[C@@]21C`, the cell count in assay [1] turned out to be 734. Moreover, the inhibition in assay [1] is -6.2% (inactive); in assay [3], -107% (inactive); in [5] it was 3.45% (inactive); in [11], -2.53% (inactive); in [12], -4.16% (inactive); in [13] it was 43.2% (inactive). For the same compound, in assay [2], the inhibition of aggregation was 0.8% (inactive). Moreover, the nuclei count in assay [2] turned out to be 108%; in assay [3], 113%. For the same compound, the results for the z-score in assay [4] (setting [14]), in assay [4] (setting [15]) and in assay [4] (setting [16]) were 1.42, -0.494 and -1.54, respectively. Further, the fluorescence slope in [6] is -0.486 (inactive). In addition, the NADPH fluorescence slope in assay [7] was -0.000112 (inactive). Moreover, the slope in [8] was 0.0052 (inactive). Also, in assay [10], the compound was classed as inactive.
As for `O=C(NCc1ccco1)c1cnn2c(C(F)(F)F)cc(-c3ccco3)nc12`, the cell count in assay [1] was found to be 480. Besides, the inhibition in assay [1] was -4.4% (inactive); in assay [3] it was -34.8% (inactive); in assay [5] it was 11.3% (inactive); in assay [11] it was -15.7% (inactive); in assay [12] it was 16% (inactive); in assay [13], 24.8% (inactive). Further, the inhibition of aggregation in assay [2] is -12.5% (inactive). Further, the values for the nuclei count in [2] and in [3] were 95.1% and 118%, respectively. Moreover, the results for the z-score in assay [4] (setting [14]), in assay [4] (setting [15]) and in assay [4] (setting [16]) were -0.634, 0.493 and -1.31, respectively. Also, the fluorescence slope in assay [6] is -0.421 (inactive). Besides, the NADPH fluorescence slope in assay [7] was -6.2e-05 (inactive). Further, the slope in assay [8] was 0.00539 (inactive). In addition, the result in [10] was inactive.

Values taken from PubChem BioAssay.
